Compounds with a hit are over-represented: about 4% of the library has one in this group of screens.
HIF-2a inh: HIF-2a inhibition; 786-0 RCC cells HIF-2a reporter, luciferase luminescence, overnight; inhibition, % at 18.8 µM; 360,000 tested, 0.72% active; AID 624352;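 active = inhibition of the luminescence signal of 40% or more relative to plate controls, in a single-dose primary screen at 18.75 µM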
TWEAK Fn14 block: TWEAK-Fn14 signaling inhibition; inhibition, % at 10 µM; 360,000 tested, 2% active; AID 1159606; TWEAK-stimulated Fn14 reporter cells, luciferase luminescence, 8 h; in the data active = inhibition above about 50%
CF NFkB inh: inhibitors of cystic fibrosis induced NF-kB; KKLEB NF-kB-GFP reporter, PAF-induced, GFP fluorescence overnight; 360,000 tested, 0.86% active; AID 588850; inhibition, % at 5 µM;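 active = at least 50% inhibition at 5 µM, scaled per plate between neutral and stimulator controls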;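 note: PAF is a Pseudomonas aeruginosa culture filtrate used as stimulus; plate controls were PAF-stimulated DMSO wells for no effect and unstimulated DMSO wells for full effect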
TROY NFkB inh: blocks TROY-dependent signaling in reporter cells. Q293 LMP1-TROYcd NF-kB luciferase reporter, 4 h. inhibition, % at 10 µM. 360,000 tested, 0.98% active. AID 1347056;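 active = compounds whose plate-normalised and pattern-corrected inhibition of the luciferase reporter signal at the single screening dose is 50% or more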
KKLEB tox: reduces viability of KKLEB cystic fibrosis airway cells; KKLEB CF airway cells viability, ATPlite luminescence, overnight; hits give low values; cells stimulated with P. aeruginosa culture filtrate; activity change (cytotoxicity), % at 5 µM; 360,000 tested, 0.36% active; AID 602141;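 active = corrected activity change at or below -50% at 5 µM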
Peg3 prom inh: Peg3 promoter activity inhibition | AID 588405 | HeLa PEG-Prom luciferase reporter, luminescence, overnight | 360,000 tested, 1.7% active | inhibition, % at 20 µM;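 active = inhibition of at least 50% at 20 µM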
CF NFkB inh conf: CF NF-kB inhibition confirmation, single concentration; shares compounds with CF NFkB inh; KKLEB CF airway cells, PAF-induced NF-kB-GFP fluorescence, overnight; inhibition, % at 5 µM; 1,300 tested, 64% active; AID 602472; in the data active = inhibition above about 40%;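 note: stimulus PAF is a Pseudomonas aeruginosa filtrate and not platelet activating factor; plate controls were DMSO wells with stimulus for no effect and unstimulated DMSO wells for full effect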
Mdm2-MdmX confirm: Mdm2/MdmX (human) interaction inhibition, confirmed; shares compounds with HIF-2a inh; SaOS-2 split-luciferase Mdm2/MdmX complementation, luminescence; inhibition, % at 8 µM; 740 tested, 99% active;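 active = mean inhibition of the luminescence signal across two replicates at or above 26 percent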
Target sequence (O15151 whole entry, looked up): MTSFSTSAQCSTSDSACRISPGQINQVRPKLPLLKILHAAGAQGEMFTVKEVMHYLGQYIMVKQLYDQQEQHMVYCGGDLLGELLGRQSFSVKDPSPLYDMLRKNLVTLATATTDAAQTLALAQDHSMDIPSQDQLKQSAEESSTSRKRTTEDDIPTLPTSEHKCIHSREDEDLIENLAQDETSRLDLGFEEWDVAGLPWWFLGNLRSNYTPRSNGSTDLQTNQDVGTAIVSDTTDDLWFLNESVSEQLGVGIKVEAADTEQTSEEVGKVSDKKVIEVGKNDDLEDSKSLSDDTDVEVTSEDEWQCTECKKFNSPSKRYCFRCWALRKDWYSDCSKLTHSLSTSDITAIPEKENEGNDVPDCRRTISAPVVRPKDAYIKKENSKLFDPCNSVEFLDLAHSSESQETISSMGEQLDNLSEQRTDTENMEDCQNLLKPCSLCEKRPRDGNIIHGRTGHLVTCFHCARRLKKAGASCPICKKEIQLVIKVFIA
Target sequence (Q00987 whole entry, looked up): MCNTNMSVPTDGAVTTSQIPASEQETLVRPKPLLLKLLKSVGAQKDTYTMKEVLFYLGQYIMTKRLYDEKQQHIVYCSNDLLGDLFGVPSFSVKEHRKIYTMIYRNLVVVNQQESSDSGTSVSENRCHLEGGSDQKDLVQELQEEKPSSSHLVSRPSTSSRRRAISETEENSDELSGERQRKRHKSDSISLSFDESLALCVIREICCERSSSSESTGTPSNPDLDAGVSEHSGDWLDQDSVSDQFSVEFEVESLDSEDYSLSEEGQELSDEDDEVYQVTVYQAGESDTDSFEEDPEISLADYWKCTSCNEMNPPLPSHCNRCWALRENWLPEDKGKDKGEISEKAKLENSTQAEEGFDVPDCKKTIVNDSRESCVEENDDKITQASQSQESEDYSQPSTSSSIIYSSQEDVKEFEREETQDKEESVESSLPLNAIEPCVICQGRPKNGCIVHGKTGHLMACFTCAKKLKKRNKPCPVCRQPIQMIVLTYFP
HIF-2a conf: confirmation of HIF-2a inhibitors; shares compounds with HIF-2a inh; 786-0 RCC cells, HIF-2a luciferase reporter luminescence, overnight; inhibition, % at 18.8 µM; 1,800 tested, 56% active;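 active = mean inhibition across four replicates of at least 40 percent at the single tested concentration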
HIF-1a counter: inhibits HIF-1a reporter, a counter-screen for HIF-2a inhibitors | shares compounds with HIF-2a inh | MiaPaCa-2 HIF-1a luciferase reporter, desferoxamine, overnight | inhibition, % at 18.8 µM | 1,800 tested, 72% active | AID 651589;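 active = mean inhibition of the reporter signal across four replicates at the single tested dose of 50% or more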
Starred values were filed as active, the others as inactive; · = no result given.

SMILES | HIF-2a inh | TWEAK Fn14 block | CF NFkB inh | TROY NFkB inh | KKLEB tox | Peg3 prom inh | CF NFkB inh conf | HIF-2a conf | HIF-1a counter | others
C[C@H](CO)N1C[C@H](C)[C@H](CN(C)S(=O)(=O)c2ccc(Cl)cc2)OCc2ccccc2-c2c(n(C)c3ccccc23)C1=O | -48 | 62* | 86* | 24 | -6 | 40 | 4 | · | ·
Cn1ncc2c(O/N=C(\N)c3ccc(C(C)(C)C)cc3)ncnc21 | 93* | 100* | 58* | 32 | -44 | 112* | 88* | 98* | -198 | Mdm2-MdmX confirm=103*
CC(C)(C)C(=O)Cn1ncc(Br)c(Br)c1=O | 94* | 79* | 78* | 53* | -41 | 97* | 38 | 93* | 105*
COc1ccc(C2=Nn3c(nnc3-c3ccncc3)SC2)cc1 | 11 | 46 | 72* | 33 | -33 | 5 | 76* | · | ·
N#Cc1c(Oc2ccc3ccccc3c2)sc(C(=O)c2ccccc2)c1N | 42* | 40 | 51* | 5 | -15 | 48 | -102 | 17 | -82
O=C(c1ccc(S(=O)(=O)c2cccc(Cl)c2)c([N+](=O)[O-])c1)N1CCN(Cc2ccccc2)CC1 | 28 | 84* | 78* | 33 | -39 | 33 | -95 | · | · | Mdm2-MdmX confirm=101*
CC(=O)c1ccc(-c2cnc3c(NC=O)cc(-c4ccc(C(=O)NC5CC5)cc4)cn23)cc1 | 39* | -15 | 56* | 11 | -30 | 63* | 61* | 37 | 94*
Cc1cc(C(=O)Cn2ncc(Cl)c(Cl)c2=O)c(C)n1CC(F)(F)F | 94* | 95* | 77* | 64* | -22 | 100* | -23 | -15 | 103*
CN(Cc1ccccc1)C(=O)[C@@H]1CCCN1C(=O)[C@@H]1CCCN1C(=O)c1cccc(Cl)c1 | -8 | 18 | · | 9 | · | · | · | · | ·
O=C(Nc1ccc2nc3n(c(=O)c2c1)CCCCC3)c1cc([N+](=O)[O-])ccc1F | 46* | 97* | 71* | 85* | -46 | 108* | 12 | 20 | 105*
Cc1cc(OCC(=O)N2CCC(C(N)=O)CC2)c2c(C)cc(=O)oc2c1 | 6 | -5 | -24 | -19 | 2 | -3 | · | · | ·
COc1ccc2[nH]c(=O)c3c(c2c1)OC(C)(C)C=C3 | 22 | -5 | 86* | -5 | -7 | 37 | 98* | · | · | Mdm2-MdmX confirm=98*
Cc1cc(C)nc(SCCC(=O)Nc2ccccc2)n1 | -8 | -7 | -2 | 2 | 0 | 6 | · | · | ·
CCCc1cc(-c2[nH]ncc2-c2ccc3c(c2)OCCCO3)c(O)cc1O | 46* | 48 | 50* | 44 | -5 | 69* | 68* | 30 | 81*
O=S(=O)(/N=C(\c1ccc(F)cc1)N1CCOCC1)c1ccccc1 | 3 | -2 | -43 | -9 | 11 | -4 | · | · | ·
CCC(=O)Nc1cccc(NC(=O)c2cc3ccccc3o2)c1 | -280 | -3 | 2 | -56 | 1 | -317 | · | · | ·
C[C@@H]1CN([C@H](C)CO)C(=O)c2cc(NC(=O)Nc3ccc(C(F)(F)F)cc3)ccc2O[C@H]1CN(C)S(=O)(=O)c1ccc(Cl)cc1 | 0 | 53* | 64* | 18 | -6 | 23 | 70* | · | ·
CCN(CC(=O)Nc1c(F)cccc1F)C(=O)CSC(=S)N1CCCC1 | 4 | 13 | -7 | 7 | -4 | 8 | · | · | ·
CC(SCC(=O)Nc1ccc(F)cc1)c1nc2ccccc2c(=O)[nH]1 (stereo not given) | 0 | -8 | -12 | -12 | 7 | 14 | · | · | ·
O=C(NCc1ccccc1)c1cc(C2CCCCN2S(=O)(=O)c2ccccc2)on1 (stereo not given) | 3 | -6 | -24 | 17 | 4 | 13 | · | · | ·
O=C1NCCc2c1[nH]c1ccccc21 | -1 | 3 | 8 | -14 | -1 | 9 | · | · | ·

Assay outcomes: PubChem, Sanford-Burnham Center for Chemical Genomics
